Compound activity: PubChem, National Center for Advancing Translational Sciences (NCATS)
An excerpt weighted towards active compounds, which were near 9% of everything screened.
KinaseGlo FLuc: counter-screen: inhibitors of Kinase-Glo firefly luciferase. Q27757. Kinase-Glo luciferase, ATP luminescence, 8 min. Potency, µM (titrated, usually from 38.3 µM), usual class: inhibitors. hit rate 0.28% among 200,000. AID 1379; also: nearly all actives have a fitted effect of over 60% in size
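Kinase-Glo luciferase light output from ATP and luciferin was measured with 10 uM ATP, within the enzyme's linear range. Buffer: 50 mM imidazole pH 7.2, 50 mM KCl, 7 mM MgCl2, 0.01% Tween 20, 0.05% BSA; luminescence read after 8 min at ambient temperature.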
Lamin A splicing: changes lamin A minigene splicing in HeLa cells. HeLa LMNA splicing GFP/RFP minigene ratio, 48 h. Potency, µM (doses to about 46.1 µM), most hits filed as inhibitors. hit rate 0.01% among 200,000. AID 1487; active = well fitted inhibition curve with a large enough effect in the signal ratio, with a control signal flat, not every such curve was filed as active; inconclusive = small, poorly fitted or top-dose-only effect, or effect the other way, or a change in a side signal; the % refers to the signal ratio
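S3 HeLa cells stably expressing lamin A-EGFP splicing minigene plus DsRed2, 600 cells/well, 48 h compound exposure at 37C. Laser-scanning cytometry; analysed as GFP (500-530 nm)/RFP (575-640 nm) total intensity ratio; 0.5% DMSO vehicle.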
ALDH1A1 inh: ALDH1A1 (human) enzyme inhibition. Purified ALDH1A1, NADH fluorescence, propionaldehyde substrate. Potency, µM (highest dose often 75.3 µM), actives largely listed as inhibitors. hit rate 7.3% among 220,000. AID 1030; active = well fitted inhibition curve with a large enough effect, not every such curve was filed as active; inconclusive = small, poorly fitted or top-dose-only effect, or another doubt; inactive = no such curve, though single readings can be large or run the other way
Target sequence (P00352 whole entry, looked up): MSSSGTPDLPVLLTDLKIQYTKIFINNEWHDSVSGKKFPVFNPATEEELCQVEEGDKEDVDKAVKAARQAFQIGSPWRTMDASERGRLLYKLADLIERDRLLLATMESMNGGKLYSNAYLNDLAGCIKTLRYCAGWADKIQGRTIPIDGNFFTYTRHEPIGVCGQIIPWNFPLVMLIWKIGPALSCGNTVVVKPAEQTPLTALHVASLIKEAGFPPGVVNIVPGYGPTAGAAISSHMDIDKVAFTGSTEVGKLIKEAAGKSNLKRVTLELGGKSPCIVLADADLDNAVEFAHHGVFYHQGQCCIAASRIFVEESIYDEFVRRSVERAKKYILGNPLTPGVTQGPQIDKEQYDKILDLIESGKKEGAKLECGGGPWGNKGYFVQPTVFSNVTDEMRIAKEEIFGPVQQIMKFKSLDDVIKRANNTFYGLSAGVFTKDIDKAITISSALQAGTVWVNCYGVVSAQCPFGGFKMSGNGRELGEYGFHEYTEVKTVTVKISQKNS
HTT aggregate: mutant huntingtin aggregation inhibition | PC12 HttQ103-GFP aggregates, Acumen cytometry, 40 h | Potency, µM (doses to about 46.1 µM), usual class: inhibitors | hit rate 1.1% among 220,000 | AID 1688; also: nearly all actives have a fitted effect of over 60% in size
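Read-out: GFP aggregate count by laser scanning cytometer (488 nm excitation, 500-530 nm emission, 1–25 µm objects >6 SD above background). Cells: PC12, inducible HTTex1-Q103-GFP, 100 nM tebufenozide; compounds titrated.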
HPGD inh: HPGD (human) dehydrogenase inhibition; hit rate 4.3% among 150,000; purified HPGD, NADH fluorescence kinetic, PGE2 substrate; Potency, µM, most hits filed as inhibitors; P15428; AID 894; active = well fitted inhibition curve with a large enough effect, not every such curve was filed as active; inconclusive = small, poorly fitted or top-dose-only effect, or another doubt; inactive = no such curve, though single readings can be large or run the other way
Target sequence (P15428 whole entry, looked up): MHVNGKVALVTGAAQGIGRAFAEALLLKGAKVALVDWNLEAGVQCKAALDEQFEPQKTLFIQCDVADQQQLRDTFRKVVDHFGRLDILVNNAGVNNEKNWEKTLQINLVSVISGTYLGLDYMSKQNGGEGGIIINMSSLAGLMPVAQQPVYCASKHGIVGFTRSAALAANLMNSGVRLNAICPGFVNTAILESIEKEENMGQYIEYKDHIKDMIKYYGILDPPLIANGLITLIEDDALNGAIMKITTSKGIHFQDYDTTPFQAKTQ
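NADH formation kinetics: reaction with 30 uM PGE2 and 1 mM NAD+ (final), 20 nM enzyme, Tris-HCl pH 8 with Tween 20, after 15 min compound preincubation at room temperature. Fluorescence change, last versus first of five reads.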
HTT cytoprotect: Huntington cell model cytoprotection by ATP luminescence. Potency, µM (doses to about 56.4 µM), hits mostly activators. PC12 HTT-Q103 induced, cytoprotection, ATP luminescence, 40 h. hit rate 0.14% among 230,000; also: nearly all actives have a fitted effect of over 45% in size
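Stable PC12 Q103-GFP cells in serum-supplemented, phenol red-free DMEM; induction by tebufenozide at 100 nM final; compound dose series; cell viability quantified luminescently from ATP.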
Of the large screens only hits and unclear results are named; the others gave an inactive call. Unless noted, calls follow the shape of the dose curve; as a rule, active = well fitted curve in the direction sought with a large enough effect; inconclusive = small, poorly fitted or top-dose-only effect, or another doubt; inactive = no such curve, though single readings can be large; an effect the other way counts as inactive or inconclusive.

CC(=O)Nc1cccc(C(=O)/C=C/c2ccco2)c1	ALDH1A1 inh 10µM, HPGD inh inconclusive
COCCn1c(=O)[nH]c(=O)c2cc(C(=O)c3cc(Cl)ccc3O)cnc21	Lamin A splicing inconclusive, ALDH1A1 inh inconclusive (no result: HPGD inh)
CCOC(=O)Cc1csc(NC(=O)Cc2ccc(Cl)cc2)n1	none (no result: KinaseGlo FLuc, Lamin A splicing, ALDH1A1 inh, HPGD inh)
CCOC(=O)c1c(C)[nH]c(C(=O)OCC(=O)N2CCN(S(=O)(=O)c3ccccc3)CC2)c1C	none
Cc1ccc2cccc(N)c2n1	none (no result: HPGD inh)
CCOC(=O)c1[nH]cnc1C(=O)Nc1ccccn1	ALDH1A1 inh 0.25µM (no result: KinaseGlo FLuc, HPGD inh)
Cc1cc2nnc(SCC(=O)OC(C)C)n2c2ccccc12	ALDH1A1 inh inconclusive, HTT aggregate 4µM
CC1(C)CC(=O)C2=C(C1)OC(c1ccc(O)cc1)C(C#N)=C2N (configuration not stated)	Lamin A splicing inconclusive, ALDH1A1 inh 1.1µM (no result: HTT cytoprotect)
CCOC(=O)C1CCCN(c2c(N3CCN(C4CCCCC4)CC3)c(=O)c2=O)C1 (configuration not stated)	ALDH1A1 inh inconclusive
O=C(NCc1ccco1)c1cc(C(=O)C2CCCCC2)c[nH]1	none
COc1ccc2sc3ccccc3c(=O)c2c1OC	HPGD inh 6.3µM
CC1=C(/C=C/C(C)=C/C=C/C(C)=C/C=O)C(C)(C)CCC1	ALDH1A1 inh 22.4µM (no result: KinaseGlo FLuc, Lamin A splicing, HTT aggregate)
C/C(=N\N=C(/N)SC1CC(=O)N(c2ccc(Cl)cc2)C1=O)c1cccs1 (configuration not stated)	ALDH1A1 inh inconclusive
CCn1c(=O)cc(OCC(=O)N2CCN(c3cccc(C(F)(F)F)c3)CC2)c2ccccc21	ALDH1A1 inh 11.2µM, HPGD inh inconclusive
O=C(c1ccccc1)c1ccc(CN2C(=O)c3ccccc3C2=O)o1	none
O=C(NCC1CCCO1)/C(=C/c1cn(-c2ccccc2)nc1-c1cccnc1)NC(=O)c1ccccc1 (configuration not stated)	ALDH1A1 inh 0.56µM (no result: HPGD inh)
O=C1N(Cc2ccc(F)cc2Cl)c2ccccc2C12OCCCO2	none
Fc1ccc(-c2nnn(Cc3nc4ccccc4s3)n2)cc1	none
Cc1ccc(N2C(=O)SC(N(CC(=O)O)c3cccc(C)c3)C2=O)cc1 (configuration not stated)	ALDH1A1 inh inconclusive
O=C(CSc1ncn(-c2ccccc2)n1)Nc1nc(-c2ccccc2)cs1	none
CCC(CO)[n+]1c(C)cc(/C=C2\Sc3ccccc3N2Cc2ccccc2)cc1C (configuration not stated)	Lamin A splicing inconclusive, ALDH1A1 inh inconclusive, HTT aggregate 20µM, HPGD inh inconclusive
Cc1ccc(C2=Nc3ccccc3S[C@@H](c3cccc([N+](=O)[O-])c3)C2)cc1	none (no result: Lamin A splicing, HTT aggregate)
COc1ccc(OCC(=O)Nc2ccc(C)cc2)cc1	HPGD inh 15.8µM
COc1ccc(OCc2n[nH]c(=S)o2)cc1	ALDH1A1 inh 10µM, HPGD inh inconclusive
Cc1cc(C)nc(NC(=O)C(c2ccccc2)c2ccccc2)c1	ALDH1A1 inh 14µM
O=[N+]([O-])c1ccc(O)c(/C=N/n2cnnc2)c1	ALDH1A1 inh 20µM
Cc1ccc(OCc2occc2C(=O)O)cc1	none (no result: KinaseGlo FLuc, Lamin A splicing, ALDH1A1 inh, HTT aggregate, HPGD inh)
Cc1nc2c(-c3ccccc3)c[nH]n2c(=O)c1Cc1ccccc1	ALDH1A1 inh inconclusive, HTT aggregate 7.1µM (no result: Lamin A splicing, HPGD inh)
CCCn1c(N)c(N(C)C)c(=O)n(CC(=O)Nc2ccc(OC(F)(F)F)cc2)c1=O	none
CCOC(=O)Cn1c(=O)n(Cc2ccco2)c(=O)c2ccc(C(=O)NCCc3ccccc3)cc21	ALDH1A1 inh 4µM
Clc1cccc(Cl)c1/C=N\Nc1nccs1	ALDH1A1 inh inconclusive, HPGD inh 7.9µM
COc1ccc(-c2noc(CCC(=O)N3CCC(C)CC3)n2)cc1	ALDH1A1 inh inconclusive, HPGD inh 5µM
Cc1ccccc1CNC(=O)c1ccccc1	ALDH1A1 inh inconclusive, HPGD inh 15.8µM
CCOc1ccc(-c2ccc(/C=C3/C(=N)N4C=CSC4=NC3=O)o2)c([N+](=O)[O-])c1	HTT aggregate inconclusive, HPGD inh inconclusive
C/C(=C\c1ccccc1)CN1CCC(C(=O)N2CCCCC2)CC1	ALDH1A1 inh inconclusive, HPGD inh 14µM
O=C(NCCc1ccc(Cl)cc1)C1CCN(S(=O)(=O)N2CCCC2)CC1	ALDH1A1 inh 3.2µM
COC(=O)c1ccc(CSc2nnc(Nc3ccccc3OC)s2)o1	Lamin A splicing inconclusive, ALDH1A1 inh 25µM
CCc1nc(SCC(=O)N2CCC(C)CC2)c2c(=O)n(C)c(=O)n(C)c2n1	ALDH1A1 inh 11µM
CC(=O)NCC(=O)NNC1CC(=O)N(c2cccc(Cl)c2)C1=O (configuration not stated)	none (no result: KinaseGlo FLuc, Lamin A splicing, ALDH1A1 inh, HPGD inh)
Cc1cccc(C)c1OCc1nc2ccccc2c(=O)n1/N=C/c1ccc(OCC(=O)O)cc1	ALDH1A1 inh 14µM (no result: HTT cytoprotect)
O=C(CC1(O)C(=O)Nc2ccc(Br)cc21)c1ccc2c(c1)OCO2 (configuration not stated)	none
O=C(NCCC1=CCCCC1)C1CCN(C(=O)c2ccc(Cl)cc2)CC1	ALDH1A1 inh inconclusive
N#C/C(=C\c1ccncc1)c1nc2ccccc2o1	none (no result: KinaseGlo FLuc, Lamin A splicing, ALDH1A1 inh, HPGD inh)
Cc1ccc(O)c(/C=N/NC(=O)c2[nH]ncc2Br)c1	KinaseGlo FLuc inconclusive, Lamin A splicing inconclusive, HTT aggregate inconclusive
CCCC(=O)Nc1ccc(N2CCN(C(=O)CCC)CC2)cc1	Lamin A splicing inconclusive
NNS(=O)(=O)c1ccc(Cc2ncc(C(F)(F)F)cc2Cl)s1	ALDH1A1 inh 3.2µM
O=C(CC1(O)C(=O)N(Cc2cccc3ccccc23)c2ccccc21)c1cccnc1 (configuration not stated)	Lamin A splicing inconclusive, ALDH1A1 inh 0.11µM
O=C1N=c2ccccc2=C1c1sc(=S)n(CC2CCCO2)c1O (configuration not stated)	none
COc1ccc(NC(=S)NC(NC(=O)CCl)C(Cl)(Cl)Cl)c([N+](=O)[O-])c1 (configuration not stated)	ALDH1A1 inh inconclusive (no result: KinaseGlo FLuc, Lamin A splicing, HPGD inh)
CCCOc1ccc(N2C(=O)CC(N(CCc3ccc(OC)c(OC)c3)C(=S)Nc3ccccc3)C2=O)cc1 (configuration not stated)	Lamin A splicing inconclusive, ALDH1A1 inh 25.1µM
Nn1c(Cc2cccc3ccccc23)nnc1SCCOc1ccc(Br)cc1	Lamin A splicing inconclusive, ALDH1A1 inh inconclusive, HPGD inh 14µM
CSc1ccc(S(=O)(=O)Nc2ccc(NC(C)=O)cc2)cc1	ALDH1A1 inh inconclusive
CCOC(=O)C1CCCN(C(=O)c2cc(-c3ccccc3)on2)C1 (configuration not stated)	HPGD inh 28.2µM
